# In PMC7826789 (International Journal of Molecular Sciences, 2021):
# Assays:
# Conditions in all cases: Compound Concentration (nM):1000
# PLK3 = tested on: PLK3
# PLK4 = tested on: PLK4
# PRKCD = tested on: PRKCD
# PRKCE = tested on: PRKCE
# PRKCH = tested on: PRKCH
# PRKCI = tested on: PRKCI
# PRKCQ = tested on: PRKCQ
# PRKD1 = tested on: PRKD1
# PRKD2 = tested on: PRKD2
# PRKD3 = tested on: PRKD3
# 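Also: KINOMEscan scanMAX binding as percent activity remaining versus control; lower means stronger binding.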
Compound,Percent Control (PLK3),Percent Control (PLK4),Percent Control (PRKCD),Percent Control (PRKCE),Percent Control (PRKCH),Percent Control (PRKCI),Percent Control (PRKCQ),Percent Control (PRKD1),Percent Control (PRKD2),Percent Control (PRKD3)
NS(=O)(=O)c1ccc(Nc2ncc(-c3ccccc3)o2)cc1 [GW572399X],86%,100%,100%,100%,100%,100%,100%,100%,100%,61%
Cl.O=C(Nc1ccc(Oc2ccc3[nH]c(NC(=O)c4ccccc4)nc3c2)cc1)Nc1cc(C(F)(F)F)ccc1F [GW709042A],92%,77%,87%,100%,100%,90%,100%,100%,100%,83%
Cc1cc(O)cc(C)c1/C=C/c1cncc(C(N)=O)c1 [GW435821X],90%,85%,87%,93%,100%,100%,90%,100%,100%,79%
COc1cc(N2CCN(C(C)C)CC2)ccc1Nc1nc(Nc2ccc(F)cc2C(=O)NC[C@@H](O)CO)c2cc[nH]c2n1 [GSK1392956A],96%,41%,100%,100%,100%,97%,95%,79%,57%,49%
Cl.O=C(Nc1ccc(Oc2ccc3[nH]c(NC(=O)c4ccco4)nc3c2)cc1)Nc1cc(C(F)(F)F)ccc1F [GW683134A],86%,100%,99%,100%,92%,100%,100%,68%,100%,82%
COc1ccc2cc(-c3c(-c4ccncc4)nc(-c4ccc(S(C)(=O)=O)cc4C)n3C)ccc2c1 [SB-633825],67%,85%,91%,90%,100%,68%,59%,84%,100%,29%
COc1cccc(-c2c[nH]c3c(N/N=C/c4ccncc4)ncnc23)c1 [GW814408X],100%,96%,100%,100%,100%,30%,100%,100%,100%,91%
C[C@@H](Oc1cc(-n2cnc3ccc(OC4CCN(C)CC4)cc32)sc1C(N)=O)c1ccccc1Cl [GSK579289A],19%,78%,66%,100%,100%,43%,58%,100%,84%,70%
O=C1Nc2ccc(C(=O)c3ccco3)cc2C1=Cc1cc(Cl)c(O)c(Cl)c1 [GW406108X],37%,63%,100%,100%,100%,100%,100%,100%,100%,100%
COc1ccc2c(-c3ccnc(Nc4cccc(OC(F)(F)F)c4)n3)cnn2n1 [GW810372X],83%,100%,99%,100%,94%,100%,100%,100%,100%,100%
O=C(Nc1n[nH]c2nc(-c3ccc(O)cc3)c(Br)cc12)C1CC1 [SB-725317],88%,82%,45%,46%,78%,90%,58%,100%,100%,99%
CCc1ccc(Oc2nccc(-c3c(-c4ccc(F)cc4)ncn3C3CCNCC3)n2)cc1 [SB-242719],83%,79%,100%,95%,100%,95%,84%,95%,85%,70%
C/C(Nc1ccc(S(N)(=O)=O)cc1)=C1/C(=O)Nc2ccccc21 [GW335962X],83%,74%,95%,96%,100%,100%,81%,100%,100%,86%
Cl.O=S1CCN(Cc2ccc(-c3ccc4ncnc(Nc5ccc(OCc6ccccc6)c(F)c5)c4c3)o2)CC1 [GW576924A],100%,100%,100%,91%,100%,100%,100%,100%,100%,100%
COc1cc(/C=N/Nc2ncnc3[nH]ncc23)ccc1O [GW578748X],52%,36%,78%,100%,100%,63%,96%,100%,100%,85%
COc1cc(C)c(N(C)C(=O)CN(C)C)cc1Nc1nc(Nc2cccc(F)c2C(N)=O)c2cc[nH]c2n1 [GSK2219385],94%,84%,100%,100%,100%,82%,92%,100%,89%,88%

Compound,Percent Control (PLK3),Percent Control (PLK4),Percent Control (PRKCD),Percent Control (PRKCE),Percent Control (PRKCH),Percent Control (PRKCI),Percent Control (PRKCQ),Percent Control (PRKD1),Percent Control (PRKD2),Percent Control (PRKD3)
COc1ccc2[nH]c3c4[nH]c5ccc(OC)cc5c4c4c(c3c2c1)C(=O)NC4=O [GW296115X],88%,1.4%,93%,75%,35%,63%,44%,68%,62%,75%
CCS(=O)(=O)c1ccc(OC)c(Nc2ncc(-c3cccc(F)c3)o2)c1 [GW621970X],100%,40%,100%,100%,100%,100%,100%,100%,100%,85%
CCS(=O)(=O)c1ccc(OC)c(Nc2ncc(-c3cccc(OC)c3)o2)c1 [GW580509X],94%,50%,100%,62%,100%,100%,100%,100%,100%,100%
Cl.c1ccc(Cc2nc3ccc(Nc4ncnc5ccccc45)cc3[nH]2)cc1 [GR269666A],100%,100%,100%,78%,100%,100%,88%,100%,100%,100%
NS(=O)(=O)c1ccc(N/N=C2\C(=O)Nc3ccc(Cl)cc32)cc1 [GW280670X],95%,89%,99%,100%,100%,100%,100%,100%,100%,100%
CN(C)c1cc2c(Nc3ccc4c(cnn4Cc4ccccc4)c3)ncnc2cn1 [GW282974X],100%,66%,100%,100%,97%,88%,100%,100%,95%,89%
COc1ccc(COc2ccc(Cc3cnc(N)nc3N)cc2OC)cc1 [GW632580X],97%,72%,71%,100%,100%,88%,79%,100%,100%,100%
CC1=C(C(=O)Nc2ccc3[nH]ncc3c2)C(c2ccc(Cl)c(Cl)c2)CC(=O)N1 (stereo not shown) [GSK299115A],84%,87%,100%,94%,100%,91%,95%,100%,85%,47%
COc1cc2ncn(-c3cc(O[C@H](C)c4ccccc4Cl)c(C(N)=O)s3)c2cc1OC [GSK237701A],2%,30%,100%,91%,100%,78%,100%,100%,100%,49%
CCn1c(-c2nonc2N)nc2c(C#CC(C)(C)O)nc(OCCNC)cc21.Cl [GSK949675],100%,90%,40%,0%,15%,61%,3.3%,95%,100%,88%
NS(=O)(=O)c1ccc(N/N=C2\C(=O)Nc3ccc(C(=O)NCc4ccncc4)cc32)cc1 [GW300657X],83%,39%,100%,97%,96%,80%,100%,100%,94%,85%
COc1cc2ncnc(Nc3ccc4c(cnn4Cc4ccccc4)c3)c2cc1OC.Cl [GW282449A],100%,100%,100%,64%,100%,100%,100%,100%,100%,98%
COc1cccc(-n2ncc3c(N/N=C/c4ccncc4)ncnc32)c1 [GW784752X],88%,84%,100%,100%,99%,72%,100%,100%,100%,91%
CN1CCN(C(=O)c2ccc(NC(=O)Nc3ccc(N(C)c4ccnc(Nc5ccc(CS(C)(=O)=O)cc5)n4)cc3)cc2)CC1.Cl [GW830263A],100%,2.7%,100%,99%,100%,74%,51%,100%,100%,100%
COC(=O)Nc1nc2ccc(Oc3ccc(NC(=O)Nc4cc(C(F)(F)F)ccc4F)cc3)cc2s1.Cl [GW693917A],100%,66%,100%,100%,100%,91%,62%,100%,100%,86%
